# Results taken from PubChem BioAssay (Tox21).
# Several values for one entry are separate records, joined by “and”; a condition that tells them apart may be missing. Identical values can stand only once. Where a structure was tested more than once in an assay, its records may differ in their call. Activity calls are given as the source filed them. Where a call stands in place of a potency, no number is given. Unless noted, calls follow the shape of the dose curve; as a rule, active = well fitted curve in the direction sought with a large enough effect in the repeat runs; inconclusive = weak or mixed curves; inactive = no such curve, though single readings can be large; an effect the other way counts as inactive or inconclusive.
# What was measured:
# [1] = qHTS assay to identify small molecule antagonists of the thyroid receptor (TR) signaling pathway - cell viability counter screen (AID 743064); also: nearly all actives have a fitted effect of over 50% in size; also: potency is read from the fitted curve at half-maximal effect
# Summary of the method: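 GH3.TRE-Luc cells, 4 h pre-plating; cpd + T3 1 nM final; 37 °C 23.5 h; CellTiter-Fluor 30 min; fluorescence read.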
# [2] = qHTS assay to identify small molecule antagonists of the thyroid receptor (TR) signaling pathway (AID 743065); also: nearly all actives have a fitted effect of over 55% in size; also: potency is read from the fitted curve at half-maximal effect
# Summary of the method: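 GH3.TRE-Luc rat pituitary cells (two TREs driving luciferase) were dosed with compound, then stimulated with 1 nM T3 (final) for 23.5 h at 37 C. ONE-Glo luminescence was the read-out, with CellTiter-Fluor fluorescence as the cytotoxicity counter-screen.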
# [3] = system: thyroid hormone receptor (rat, GH3 cells); experiment: qHTS assay to identify small molecule agonists of the thyroid receptor (TR) signaling pathway (AID 743066; calls by dose curve)
# [4] = qHTS assay to identify small molecule antagonists of the estrogen receptor alpha (ER-alpha) signaling pathway - cell viability counter screen (AID 743074; calls by dose curve;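 also: HEK293 cells carrying ER-alpha-UAS-bla reporter stimulated with 17beta-estradiol; nearly all actives have a fitted effect of over 45% in size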; also: potency is read from the fitted curve at half-maximal effect)
# [5] = qHTS assay to identify small molecule antagonists of the estrogen receptor alpha (ER-alpha) signaling pathway using the BG1 cell line - cell viability counter screen (AID 743081);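 also: compound given together with 17beta-estradiol as the ER stimulus; nearly all actives have a fitted effect of over 45% in size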; also: potency is read from the fitted curve at half-maximal effect
# [6] = biological target: Aromatase (Homo sapiens) (UniProt P11511); experiment: qHTS assay to identify aromatase inhibitors (AID 743083); also: nearly all actives have a fitted effect of over 55% in size; also: potency is read from the fitted curve at half-maximal effect
# [7] = qHTS assay to identify aromatase inhibitors - cell viability counter screen (AID 743084);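 also: cells stimulated with testosterone during compound exposure; nearly all actives have a fitted effect of over 55% in size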; also: potency is read from the fitted curve at half-maximal effect
# [8] = qHTS assay to identify small molecule that activate the aryl hydrocarbon receptor (AhR) signaling pathway - cell viability counter screen (AID 743086); also: nearly all actives have a fitted effect of over 45% in size; also: potency is read from the fitted curve at half-maximal effect
# Summary of the method: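 HepG2-AhR-luc (HG2L7.5c1) cells, 4000/well, treated 24 h at 37 C with compound; viability measured as CellTiter-Fluor fluorescence after 30 min in the same wells as the luciferase read.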
# [9] = biological target: Peroxisome proliferator-activated receptor gamma (Homo sapiens) (UniProt P37231); experiment: qHTS assay to identify small molecule agonists of the peroxisome proliferator-activated receptor gamma (PPARg) signaling pathway (AID 743094; active = well fitted activation curve with a large enough effect in the signal ratio in the repeat runs, not every such curve was filed as active; inconclusive = weak or mixed curves, or effect the other way; inactive = no such curve, though single readings can be large or run the other way; the % refers to the signal ratio; also: potency is read from the fitted curve at half-maximal effect)
# Summary of the method: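 Following 5 h plating at 37C, PPARg-bla HEK293H cells receive compound or DMSO for 17 h; fluorescence intensity is recorded after LiveBLAzer B/G loading for 1 h at room temperature.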
# [10] = biological target: Peroxisome proliferator-activated receptor gamma (Homo sapiens) (UniProt P37231); experiment: qHTS assay to identify small molecule antagonists of the peroxisome proliferator-activated receptor gamma (PPARg) signaling pathway (AID 743191; calls by dose curve; also: series mostly up to about 63 µM; nearly all actives have a fitted effect of over 30% in size)
# Summary of the method: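 GeneBLAzer PPARg UAS-bla HEK293H cells, 5 h post-plating, exposed to compounds 17 h at 37C. LiveBLAzer B/G FRET substrate added for 1 h at room temperature; beta-lactamase reporter read by fluorescence intensity.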
# [11] = qHTS assay to identify small molecule antagonists of the peroxisome proliferator-activated receptor gamma (PPARg) signaling pathway - cell viability counter screen (AID 743194); also: nearly all actives have a fitted effect of over 55% in size; also: potency is read from the fitted curve at half-maximal effect
# Summary of the method: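 Cytotoxicity counter screen in PPARg-bla HEK293H cells, same wells as reporter assay. Compounds plus 50 nM rosiglitazone (final) for 17 h at 37 C, then viability read by CellTiter-Glo luminescence.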
# [12] = qHTS assay for small molecule agonists of the antioxidant response element (ARE) signaling pathway (AID 743202; active = well fitted activation curve with a large enough effect in the signal ratio in the repeat runs, not every such curve was filed as active; inconclusive = weak or mixed curves, or effect the other way; inactive = no such curve, though single readings can be large or run the other way; the % refers to the signal ratio; also: potency is read from the fitted curve at half-maximal effect)
# Summary of the method: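 ARE-bla HepG2 cells (beta-lactamase reporter under the antioxidant response element), plated 5 hours, then exposed to compounds 16 hours at 37 C. LiveBLAzer B/G FRET substrate added for 2 hours at room temperature; fluorescence intensity read.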
# [13] = qHTS assay for small molecule agonists of the antioxidant response element (ARE) signaling pathway - cell viability counter screen (AID 743203; calls by dose curve; also: nearly all actives have a fitted effect of over 55% in size; also: potency is read from the fitted curve at half-maximal effect)
# Summary of the method: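 Compounds in DMSO were pinned onto ARE-bla HepG2 cells plated 5 hrs earlier at 2,000 cells/well. Sixteen hours later at 37C/5% CO2, CellTiter-Glo was added and luminescence measured after 30 min at room temperature.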
# [14] = qHTS assay for small molecule activators of the heat shock response signaling pathway - cell viability counter screen (AID 743209); also: nearly all actives have a fitted effect of over 50% in size; also: potency is read from the fitted curve at half-maximal effect
# Summary of the method: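 Counter screen for cytotoxicity in HeLa HSE-bla reporter cells. Treatment was 5 h at 37 C; viability was detected by luminescent ATP assay (CellTiter-Glo) in the same wells as the beta-lactamase read.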
# [15] = qHTS assay for small molecule activators of the heat shock response signaling pathway (AID 743210; active = well fitted activation curve with a large enough effect in the signal ratio in the repeat runs, with a control signal flat, not every such curve was filed as active; inconclusive = weak or mixed curves; the % refers to the signal ratio; also: series mostly up to about 63 µM)
# Summary of the method: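 HSE-bla HeLa cells (beta-lactamase reporter under heat shock response elements), plated overnight, then exposed to compounds 5 h at 37 C; LiveBLAzer B/G FRET substrate added, 2.5 h at room temperature, fluorescence intensity read.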
# [16] = biological target: Estrogen receptor (Homo sapiens) (UniProt P03372); experiment: qHTS assay to identify small molecule antagonists of the estrogen receptor alpha (ER-alpha) signaling pathway (AID 743069; active = well fitted curve in the direction sought with a large enough effect in the signal ratio in the repeat runs, not every such curve was filed as active; inconclusive = weak or mixed curves, or effect the other way; inactive = no such curve, though single readings can be large or run the other way; the % refers to the signal ratio)
# Summary of the method: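 HEK293 ER-alpha-UAS-bla GripTite cells, held overnight in 2% charcoal-stripped FBS, 5,000 cells/well, preincubated 4 h, then compound plus 17beta-estradiol for 18 h at 37C. Beta-lactamase read by LiveBLAzer B/G FRET substrate, 2 h at room temperature.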
# [17] = biological target: Estrogen receptor (Homo sapiens) (UniProt P03372); experiment: qHTS assay to identify small molecule agonists of the estrogen receptor alpha (ER-alpha) signaling pathway (AID 743075; calls by dose curve; also: potency is read from the fitted curve at half-maximal effect)
# [18] = biological target: Estrogen receptor (Homo sapiens) (UniProt P03372); experiment: qHTS assay to identify small molecule agonists of the estrogen receptor alpha (ER-alpha) signaling pathway using the BG1 cell line (AID 743079); also: nearly all actives have a fitted effect of over 20% in size; also: potency is read from the fitted curve at half-maximal effect
# [19] = qHTS assay to identify small molecule antagonists of the estrogen receptor alpha (ER-alpha) signaling pathway using the BG1 cell line (AID 743080; calls by dose curve;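 also: BG1 cells stimulated with 17beta-estradiol alongside compound; nearly all actives have a fitted effect of over 25% in size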; also: potency is read from the fitted curve at half-maximal effect)
# Summary of the method: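 BG1Luc4E2, endogenous ER-alpha, 4xERE-luc; 5 d charcoal-stripped FBS, phenol red free; 24 h plating; cpd + 17beta-estradiol 21.5 h, 37 C/5% CO2; CellTiter-Fluor viability 30 min, then ONE-Glo luciferase 30 min RT.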
# [20] = biological target: Aryl hydrocarbon receptor (Homo sapiens) (UniProt P35869); experiment: qHTS assay to identify small molecule that activate the aryl hydrocarbon receptor (AhR) signaling pathway (AID 743085); also: nearly all actives have a fitted effect of over 15% in size; also: potency is read from the fitted curve at half-maximal effect;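 as to activation: HG2L7.5c1 human HepG2 liver cells with stably integrated DRE-driven firefly reporter; series mostly up to about 70 µM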
# Summary of the method: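 Luminescence read-out: ONE-Glo reagent, 30 min at room temperature, in HG2L7.5c1 HepG2 reporter cells treated 24 h at 37C. Viability was measured beforehand by CellTiter-Fluor fluorescence after 30 min at 37C.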
# Aromatase (Homo sapiens), sequence (P11511 whole entry, looked up): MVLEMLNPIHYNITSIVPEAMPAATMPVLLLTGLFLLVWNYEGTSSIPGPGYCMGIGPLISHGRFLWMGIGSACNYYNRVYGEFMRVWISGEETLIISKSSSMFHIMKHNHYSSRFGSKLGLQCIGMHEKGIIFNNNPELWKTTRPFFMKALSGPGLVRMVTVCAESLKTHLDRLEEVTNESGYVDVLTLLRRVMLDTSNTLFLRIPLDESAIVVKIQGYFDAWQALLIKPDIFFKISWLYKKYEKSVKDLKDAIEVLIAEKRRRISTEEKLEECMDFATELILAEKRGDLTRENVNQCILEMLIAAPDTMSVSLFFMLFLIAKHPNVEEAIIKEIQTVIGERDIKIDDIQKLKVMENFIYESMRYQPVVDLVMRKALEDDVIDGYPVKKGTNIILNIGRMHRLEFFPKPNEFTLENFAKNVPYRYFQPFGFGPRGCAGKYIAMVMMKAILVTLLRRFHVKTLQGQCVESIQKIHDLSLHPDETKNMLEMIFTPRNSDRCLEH
# Aryl hydrocarbon receptor (Homo sapiens), sequence (P35869 whole entry, looked up): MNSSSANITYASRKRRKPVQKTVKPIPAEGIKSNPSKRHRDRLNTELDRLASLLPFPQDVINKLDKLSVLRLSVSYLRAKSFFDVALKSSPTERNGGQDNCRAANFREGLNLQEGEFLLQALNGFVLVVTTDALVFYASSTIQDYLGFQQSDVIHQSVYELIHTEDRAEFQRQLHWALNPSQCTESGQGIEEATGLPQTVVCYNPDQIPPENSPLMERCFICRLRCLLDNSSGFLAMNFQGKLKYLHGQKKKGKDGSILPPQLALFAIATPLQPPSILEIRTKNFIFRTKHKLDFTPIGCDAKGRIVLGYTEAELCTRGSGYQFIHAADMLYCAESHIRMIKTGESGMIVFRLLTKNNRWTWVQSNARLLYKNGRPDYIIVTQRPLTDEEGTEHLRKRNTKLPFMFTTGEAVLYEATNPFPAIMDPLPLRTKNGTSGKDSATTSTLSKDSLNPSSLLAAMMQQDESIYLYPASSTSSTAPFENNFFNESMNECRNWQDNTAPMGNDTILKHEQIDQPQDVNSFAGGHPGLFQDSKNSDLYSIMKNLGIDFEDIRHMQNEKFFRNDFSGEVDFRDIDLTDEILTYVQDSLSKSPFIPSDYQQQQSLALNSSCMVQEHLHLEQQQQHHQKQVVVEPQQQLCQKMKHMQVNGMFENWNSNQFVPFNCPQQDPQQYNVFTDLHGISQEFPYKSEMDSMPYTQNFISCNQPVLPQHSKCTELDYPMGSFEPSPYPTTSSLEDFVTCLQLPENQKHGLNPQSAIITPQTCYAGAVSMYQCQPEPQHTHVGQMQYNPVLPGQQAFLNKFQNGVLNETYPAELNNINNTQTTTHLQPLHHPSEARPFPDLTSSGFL
# Peroxisome proliferator-activated receptor gamma (Homo sapiens), sequence (P37231 whole entry, looked up): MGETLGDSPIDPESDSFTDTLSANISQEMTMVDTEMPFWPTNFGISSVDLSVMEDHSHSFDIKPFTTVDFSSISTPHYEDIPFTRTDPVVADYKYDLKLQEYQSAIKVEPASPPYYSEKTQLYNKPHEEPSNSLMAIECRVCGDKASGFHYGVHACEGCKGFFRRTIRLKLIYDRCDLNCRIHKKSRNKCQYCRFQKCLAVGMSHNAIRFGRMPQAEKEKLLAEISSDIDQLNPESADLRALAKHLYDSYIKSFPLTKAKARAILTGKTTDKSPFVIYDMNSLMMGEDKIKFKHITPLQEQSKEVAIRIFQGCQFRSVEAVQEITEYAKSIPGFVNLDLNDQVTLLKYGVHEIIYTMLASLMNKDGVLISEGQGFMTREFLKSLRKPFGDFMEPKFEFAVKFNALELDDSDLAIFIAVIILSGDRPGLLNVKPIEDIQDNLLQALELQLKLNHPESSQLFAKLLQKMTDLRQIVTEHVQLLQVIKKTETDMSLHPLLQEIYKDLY
# Estrogen receptor (Homo sapiens), sequence (P03372 whole entry, looked up): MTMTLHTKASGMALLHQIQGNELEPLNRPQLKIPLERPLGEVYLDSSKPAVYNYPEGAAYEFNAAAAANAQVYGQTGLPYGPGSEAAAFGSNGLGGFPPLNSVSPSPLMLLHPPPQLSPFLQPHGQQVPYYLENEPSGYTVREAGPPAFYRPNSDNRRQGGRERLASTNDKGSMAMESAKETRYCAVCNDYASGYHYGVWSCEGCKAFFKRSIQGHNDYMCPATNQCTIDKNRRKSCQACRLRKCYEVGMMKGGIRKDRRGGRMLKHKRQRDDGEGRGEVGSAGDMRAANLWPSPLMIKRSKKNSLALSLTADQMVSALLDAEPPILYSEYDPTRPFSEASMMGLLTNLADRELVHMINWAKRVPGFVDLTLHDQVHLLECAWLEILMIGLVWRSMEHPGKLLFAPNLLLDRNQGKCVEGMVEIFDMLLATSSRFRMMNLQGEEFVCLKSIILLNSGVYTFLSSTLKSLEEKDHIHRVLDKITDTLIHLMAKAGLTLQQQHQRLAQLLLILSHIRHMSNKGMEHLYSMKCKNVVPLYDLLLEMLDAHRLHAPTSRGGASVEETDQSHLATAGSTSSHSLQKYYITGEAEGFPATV
Structure (SMILES),Potency [1],Potency [2],Potency [3],Potency [4],Potency [5],Potency [6],Potency [7],Potency [8],Potency [9],Potency [10],Potency [11],Potency [12],Potency [13],Potency [14],Potency [15],Potency [16],Potency [17],Potency [18],Potency [19],Potency [20]
NNCCc1ccccc1,inactive and 27.4 µM (active),30.7 µM (active),inactive,inactive,inactive,inactive,inactive,inactive,inactive,inactive,inactive,inactive,inactive,inactive,inactive,–,–,–,–,–
c1ccc2n[nH]nc2c1,inactive,inactive,inactive,inactive,inactive,inactive,inactive,inactive,inactive,inactive,inactive,inactive,inactive,–,inactive,–,–,–,–,–
CCC(C)(C)C(=O)O[C@H]1C[C@@H](C)C=C2C=C[C@H](C)[C@H](CC[C@@H]3C[C@@H](O)CC(=O)O3)[C@H]21,inactive,–,inactive,inactive,inactive,inactive,inactive,inactive,inactive,–,inactive,–,inactive,–,–,inactive,inactive,12.7 µM (active) and inactive,–,–
CCCC(=O)c1ccccc1,inactive,inactive,inactive,inactive,inactive,inactive,inactive,–,inactive,–,inactive,inactive,inactive,–,inactive,–,–,–,–,–
CC[C@H]1CN2CCc3cc(OC)c(OC)cc3[C@@H]2C[C@@H]1C[C@H]1NCCc2cc(OC)c(OC)cc21,84.1 nM (active) and 97.2 nM (active),37.6 nM (active) and 38.7 nM (active),inactive,inactive,9.72 µM (active),237 nM (active) and 244 nM (active),9.72 µM (active),–,–,–,–,–,24.4 µM (active),2.46 µM (active) and 10.6 µM (active),inactive,–,–,–,–,–
c1cnc2cc3c(cc2n1)C1CNCC3C1,inactive,–,inactive,inactive,inactive,inactive,inactive,–,inactive,inactive,inactive,inactive,inactive,–,inactive,inactive,inactive,inactive,inactive,inactive
CCCCCCC(O)CCCCCCCCCCC(=O)O (centres undefined),inactive,inactive,inactive,–,–,inactive,inactive,inactive,–,–,21.9 µM (active),–,–,inactive,inactive,–,–,–,–,–
O=Nc1ccc(Nc2ccccc2)cc1,5.48 µM (active) and 6.86 µM (active),4.35 µM (active) and 5.45 µM (active),inactive,–,inactive,–,27.4 µM (active),inactive,15.5 µM (active),–,19.6 µM (active) and 43.6 µM (active),3.06 µM (active),inactive,34.7 µM (active),–,–,12.4 µM [inconclusive] (active) and 55 µM [activator] (active),68.6 µM (active),–,–
Cc1cccc([N+](=O)[O-])c1C(=O)O,inactive,–,inactive,inactive,inactive,inactive,inactive,inactive,inactive,inactive,inactive,inactive,inactive,inactive,inactive,inactive,inactive,inactive,inactive,inactive
O=C(O)CCc1ccccc1,inactive,inactive,inactive,inactive,inactive,–,–,inactive,–,–,inactive,inactive,–,inactive,inactive,–,–,–,–,–
CCCN[C@H]1CCc2nc(N)sc2C1,inactive,–,inactive,inactive,inactive,inactive,inactive,inactive,–,–,inactive,inactive,inactive,inactive,–,–,–,–,–,–
CNCCC(Oc1ccc(C(F)(F)F)cc1)c1ccccc1 (centres undefined),11.9 µM (active) and 9.56 µM (active),11.9 µM (active) and 15.2 µM (active),–,inactive and 48.4 µM (active),inactive,47.9 µM (active),inactive and 47.9 µM (active),inactive and 60.3 µM (active),–,–,48.4 µM (active),–,17 µM (active),–,–,–,–,–,–,inactive
CC[C@]1(O)C[C@@H]2CN(CCc3c([nH]c4ccccc34)[C@@](C(=O)OC)(c3cc4c(cc3OC)N(C)[C@H]3[C@@](O)(C(=O)OC)[C@H](OC(C)=O)[C@]5(CC)C=CCN6CC[C@]43[C@@H]65)C2)C1,188 nM (active) and 266 nM (active),75 nM (active) and 42.2 nM (active),–,–,15 µM (active),21.1 µM (active),–,16.8 µM (active) and 15 µM (active),–,–,inactive,–,inactive,–,inactive,–,–,–,–,inactive
Nc1nc(=S)c2[nH]cnc2[nH]1,inactive,inactive,inactive,–,inactive,inactive,inactive,inactive,–,inactive,2.98 µM (active),4.73 µM (active),3.86 µM (active),inactive,inactive,–,19 µM [activator] (active) and inactive,21.1 µM (active) and inactive,inactive and 750 nM (active),inactive and 61.1 µM (active)
CCN(CC)CCOc1ccc(/C(=C(\Cl)c2ccccc2)c2ccccc2)cc1,7.5 µM (active) and 7.86 µM (active),6.68 µM (active) and 7.86 µM (active),inactive,39.7 µM (active),inactive,3.35 µM (active) and 1.4 µM (active),inactive and 27.9 µM (active),–,–,–,17.7 µM (active),–,15.7 µM (active) and 29.8 µM (active),39.7 µM (active) and 29.8 µM (active),–,–,–,–,–,inactive
Cc1cccc2n[nH]nc12,inactive,inactive,inactive,inactive,inactive,–,–,inactive,–,–,inactive,inactive,inactive,–,inactive,–,–,–,–,–
CC(C)(C)NC(=O)[C@@H]1CN(Cc2cccnc2)CCN1C[C@@H](O)C[C@@H](Cc1ccccc1)C(=O)N[C@H]1c2ccccc2C[C@H]1O,inactive,–,inactive,inactive,inactive,29.8 µM (active) and inactive,26.6 µM (active),inactive,–,–,inactive,inactive,inactive,–,inactive,–,–,–,–,inactive
Cc1ccc(S(=O)(=O)Oc2ccc(N=Nc3ccc(-c4ccc(N=Nc5c(O)ccc6cc(S(=O)(=O)O)cc(S(=O)(=O)O)c56)c(C)c4)cc3C)cc2)cc1,27.4 µM (active) and 17.8 µM (active),10.9 µM (active),inactive,–,30.8 µM (active) and 15.9 µM (active),–,10.9 µM (active) and 10 µM (active),9.73 µM (active) and 14.1 µM (active),–,–,inactive,–,inactive,–,inactive,–,–,–,–,inactive
OCCOCCN1CCN(C(c2ccccc2)c2ccc(Cl)cc2)CC1 (centres undefined),26.9 µM (active),23.7 µM (active) and 47.9 µM (active),inactive,inactive,inactive,inactive,inactive,–,inactive,–,inactive,inactive,inactive,inactive,–,–,–,–,–,–
CCCCCCCCCCCC[N+](C)(C)C,17.2 µM (active) and 13.7 µM (active) and 15.4 µM (active),9.66 µM (active) and 6.86 µM (active) and 7.7 µM (active),–,inactive and 54.9 µM (active),60.9 µM (active),24.3 µM (active) and 17.2 µM (active) and 21.7 µM (active),inactive,inactive,inactive,inactive,–,8.61 µM (active),inactive and 48.6 µM (active) and 61.1 µM (active),–,inactive,–,–,–,–,–
CCCCCC(=O)O[C@]1(C(C)=O)CC[C@H]2[C@@H]3CCC4=CC(=O)CC[C@]4(C)[C@H]3CC[C@@]21C,18.8 µM (active),10.6 µM (active) and 19.2 µM (active),inactive,–,inactive,inactive and 54.1 µM (active),inactive,inactive,inactive,–,–,–,54.1 µM (active),inactive,–,–,inactive,–,–,inactive
CCC(CO)(CO)COCC(CC)(CO)CO,inactive,inactive,inactive,–,inactive,inactive,inactive,inactive,inactive,inactive,inactive,inactive,inactive,inactive,inactive,–,–,–,–,inactive
COc1ccc(CCN2CCC(Nc3nc4ccccc4n3Cc3ccc(F)cc3)CC2)cc1,5.31 µM (active) and 1.25 µM (active),5.96 µM (active) and 1.57 µM (active),inactive,12.6 µM (active),55.7 µM (active),6.25 µM (active),26.6 µM (active) and 12.5 µM (active),23.7 µM (active) and 9.9 µM (active),–,–,4.46 µM (active) and 26.6 µM (active),–,6.25 µM (active) and 26.6 µM (active),17.8 µM (active) and inactive,inactive,–,–,–,–,inactive
CCn1c2ccccc2c2cc(N)ccc21,inactive,–,inactive,inactive,inactive,inactive,inactive,inactive,inactive,inactive,inactive,inactive,inactive,inactive,–,inactive,48.5 µM [inconclusive] (active) and inactive,inactive,inactive,9.59 µM (active) and 9.69 µM (active) and 3.06 µM (active)
